Experimental data as given in ChEMBL document CHEMBL1961873, “Compounds: GSK PKIS; Assays: Nanosyn kinase panel” (2012).
Where “and” joins values, the source holds several entries; their conditions need not be identical. Equal values may be shown once.

Assays:
[1] = biological target: High affinity nerve growth factor receptor (Homo sapiens) (UniProt P04629); details: at 1 µM;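 also: each value is the mean percent inhibition of TRKA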
[2] = biological target: BDNF/NT-3 growth factors receptor (Homo sapiens) (UniProt Q16620); details: at 0.1 µM
Sequence of BDNF/NT-3 growth factors receptor (Homo sapiens) (Q16620 32-822 limits assumed): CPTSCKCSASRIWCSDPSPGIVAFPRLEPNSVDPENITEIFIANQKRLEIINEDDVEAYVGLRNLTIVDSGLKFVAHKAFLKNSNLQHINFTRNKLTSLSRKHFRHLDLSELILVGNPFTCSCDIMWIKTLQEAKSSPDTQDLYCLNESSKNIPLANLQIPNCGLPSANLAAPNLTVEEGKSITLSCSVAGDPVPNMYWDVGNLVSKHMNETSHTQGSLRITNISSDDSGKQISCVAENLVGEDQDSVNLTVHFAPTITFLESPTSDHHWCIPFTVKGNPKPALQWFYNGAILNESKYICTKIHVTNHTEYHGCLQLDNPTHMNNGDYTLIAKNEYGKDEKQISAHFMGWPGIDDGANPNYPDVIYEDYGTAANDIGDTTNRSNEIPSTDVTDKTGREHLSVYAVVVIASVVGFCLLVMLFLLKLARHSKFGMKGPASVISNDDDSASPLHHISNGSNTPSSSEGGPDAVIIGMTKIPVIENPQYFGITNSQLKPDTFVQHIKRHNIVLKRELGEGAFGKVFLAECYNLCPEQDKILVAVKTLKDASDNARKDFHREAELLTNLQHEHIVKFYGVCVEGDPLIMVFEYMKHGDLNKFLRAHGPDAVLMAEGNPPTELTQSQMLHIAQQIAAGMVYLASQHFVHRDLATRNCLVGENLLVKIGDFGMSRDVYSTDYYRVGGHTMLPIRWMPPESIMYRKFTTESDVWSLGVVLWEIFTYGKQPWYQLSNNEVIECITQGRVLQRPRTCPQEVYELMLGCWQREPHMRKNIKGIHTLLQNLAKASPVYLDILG

[3] = biological target: BDNF/NT-3 growth factors receptor (Homo sapiens) (UniProt Q16620); details: at 1 µM
[4] = biological target: NT-3 growth factor receptor (Homo sapiens) (UniProt Q16288); details: at 0.1 µM
Sequence of NT-3 growth factor receptor (Homo sapiens) (Q16288 32-839 limits assumed): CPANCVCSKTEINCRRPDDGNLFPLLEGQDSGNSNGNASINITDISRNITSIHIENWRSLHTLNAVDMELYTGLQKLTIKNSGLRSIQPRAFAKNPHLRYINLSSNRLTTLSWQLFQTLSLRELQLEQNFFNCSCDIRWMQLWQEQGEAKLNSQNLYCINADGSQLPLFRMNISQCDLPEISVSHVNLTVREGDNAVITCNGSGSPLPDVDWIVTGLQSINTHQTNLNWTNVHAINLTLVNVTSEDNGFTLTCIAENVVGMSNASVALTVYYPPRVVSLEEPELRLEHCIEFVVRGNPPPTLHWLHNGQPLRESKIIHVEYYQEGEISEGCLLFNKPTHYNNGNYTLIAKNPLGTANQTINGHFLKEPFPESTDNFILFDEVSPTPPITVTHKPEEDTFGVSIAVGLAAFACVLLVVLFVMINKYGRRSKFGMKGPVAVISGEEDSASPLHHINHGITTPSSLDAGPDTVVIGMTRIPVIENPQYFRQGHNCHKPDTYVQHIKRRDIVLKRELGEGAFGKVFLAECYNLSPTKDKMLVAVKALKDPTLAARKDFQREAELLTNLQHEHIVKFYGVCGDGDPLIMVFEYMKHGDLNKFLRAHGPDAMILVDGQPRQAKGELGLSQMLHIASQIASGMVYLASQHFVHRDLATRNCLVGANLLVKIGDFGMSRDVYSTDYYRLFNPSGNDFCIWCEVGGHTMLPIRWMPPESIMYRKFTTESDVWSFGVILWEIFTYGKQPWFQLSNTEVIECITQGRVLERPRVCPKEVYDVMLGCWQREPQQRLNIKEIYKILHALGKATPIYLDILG

[5] = biological target: NT-3 growth factor receptor (Homo sapiens) (UniProt Q16288); details: at 1 µM
[6] = biological target: T1, Tyrosine-protein kinase TXK (Homo sapiens) (UniProt P42681); details: at 0.1 µM
T1 sequence (whole entry): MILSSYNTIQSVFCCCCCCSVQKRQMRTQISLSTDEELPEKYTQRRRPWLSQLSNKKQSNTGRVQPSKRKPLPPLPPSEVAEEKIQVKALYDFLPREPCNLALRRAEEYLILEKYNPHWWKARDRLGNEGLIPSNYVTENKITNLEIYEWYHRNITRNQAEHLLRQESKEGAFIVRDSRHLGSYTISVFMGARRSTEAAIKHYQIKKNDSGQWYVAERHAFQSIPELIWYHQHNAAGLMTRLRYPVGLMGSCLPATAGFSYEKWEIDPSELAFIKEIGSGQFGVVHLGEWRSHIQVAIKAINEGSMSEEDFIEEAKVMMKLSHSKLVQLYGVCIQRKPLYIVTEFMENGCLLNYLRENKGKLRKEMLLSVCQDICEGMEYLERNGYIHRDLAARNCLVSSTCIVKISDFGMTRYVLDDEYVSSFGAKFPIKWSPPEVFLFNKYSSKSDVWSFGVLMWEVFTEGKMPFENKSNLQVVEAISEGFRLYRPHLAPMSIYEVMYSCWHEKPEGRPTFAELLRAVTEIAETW

[7] = biological target: T1, Tyrosine-protein kinase TXK (Homo sapiens); details: at 1 µM
[8] = biological target: Non-receptor tyrosine-protein kinase TYK2 (Homo sapiens) (UniProt P29597); details: at 0.1 µM;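 also: each value is a mean of the inhibition readings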
Sequence of Non-receptor tyrosine-protein kinase TYK2 (Homo sapiens) (P29597 whole entry): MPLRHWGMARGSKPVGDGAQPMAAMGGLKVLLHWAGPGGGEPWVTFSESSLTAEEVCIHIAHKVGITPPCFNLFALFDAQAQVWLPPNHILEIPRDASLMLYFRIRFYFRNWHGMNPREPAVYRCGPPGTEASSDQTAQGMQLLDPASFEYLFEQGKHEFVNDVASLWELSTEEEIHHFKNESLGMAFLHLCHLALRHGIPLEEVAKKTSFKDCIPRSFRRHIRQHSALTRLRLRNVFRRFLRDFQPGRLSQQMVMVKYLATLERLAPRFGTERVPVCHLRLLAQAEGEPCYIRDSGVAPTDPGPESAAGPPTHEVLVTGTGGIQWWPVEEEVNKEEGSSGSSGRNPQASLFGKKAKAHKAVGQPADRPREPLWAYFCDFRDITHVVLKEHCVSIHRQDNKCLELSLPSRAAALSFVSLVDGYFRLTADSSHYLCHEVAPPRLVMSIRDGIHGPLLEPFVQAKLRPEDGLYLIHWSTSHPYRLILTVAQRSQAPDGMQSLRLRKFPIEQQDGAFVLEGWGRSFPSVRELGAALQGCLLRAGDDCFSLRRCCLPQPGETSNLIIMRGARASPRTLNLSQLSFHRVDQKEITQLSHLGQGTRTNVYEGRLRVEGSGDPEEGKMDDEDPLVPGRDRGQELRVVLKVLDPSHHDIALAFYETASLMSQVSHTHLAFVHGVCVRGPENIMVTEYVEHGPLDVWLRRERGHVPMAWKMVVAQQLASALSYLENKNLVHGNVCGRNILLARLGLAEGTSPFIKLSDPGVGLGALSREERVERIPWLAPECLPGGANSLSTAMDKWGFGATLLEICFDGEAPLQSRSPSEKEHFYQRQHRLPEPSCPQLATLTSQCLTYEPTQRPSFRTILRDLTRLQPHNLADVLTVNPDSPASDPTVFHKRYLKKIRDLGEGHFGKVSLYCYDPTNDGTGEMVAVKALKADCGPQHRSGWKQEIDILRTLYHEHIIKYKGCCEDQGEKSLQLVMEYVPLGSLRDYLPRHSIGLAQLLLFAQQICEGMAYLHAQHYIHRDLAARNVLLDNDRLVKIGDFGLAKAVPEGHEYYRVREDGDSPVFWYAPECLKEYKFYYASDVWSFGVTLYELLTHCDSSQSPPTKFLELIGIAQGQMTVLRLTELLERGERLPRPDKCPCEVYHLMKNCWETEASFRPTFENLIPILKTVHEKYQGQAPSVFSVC

[9] = biological target: T2, Dual specificity protein kinase TTK (Homo sapiens) (UniProt P33981); details: at 1 µM;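 also: reported figures are mean TTK inhibition at 1 µM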
T2 sequence (whole entry): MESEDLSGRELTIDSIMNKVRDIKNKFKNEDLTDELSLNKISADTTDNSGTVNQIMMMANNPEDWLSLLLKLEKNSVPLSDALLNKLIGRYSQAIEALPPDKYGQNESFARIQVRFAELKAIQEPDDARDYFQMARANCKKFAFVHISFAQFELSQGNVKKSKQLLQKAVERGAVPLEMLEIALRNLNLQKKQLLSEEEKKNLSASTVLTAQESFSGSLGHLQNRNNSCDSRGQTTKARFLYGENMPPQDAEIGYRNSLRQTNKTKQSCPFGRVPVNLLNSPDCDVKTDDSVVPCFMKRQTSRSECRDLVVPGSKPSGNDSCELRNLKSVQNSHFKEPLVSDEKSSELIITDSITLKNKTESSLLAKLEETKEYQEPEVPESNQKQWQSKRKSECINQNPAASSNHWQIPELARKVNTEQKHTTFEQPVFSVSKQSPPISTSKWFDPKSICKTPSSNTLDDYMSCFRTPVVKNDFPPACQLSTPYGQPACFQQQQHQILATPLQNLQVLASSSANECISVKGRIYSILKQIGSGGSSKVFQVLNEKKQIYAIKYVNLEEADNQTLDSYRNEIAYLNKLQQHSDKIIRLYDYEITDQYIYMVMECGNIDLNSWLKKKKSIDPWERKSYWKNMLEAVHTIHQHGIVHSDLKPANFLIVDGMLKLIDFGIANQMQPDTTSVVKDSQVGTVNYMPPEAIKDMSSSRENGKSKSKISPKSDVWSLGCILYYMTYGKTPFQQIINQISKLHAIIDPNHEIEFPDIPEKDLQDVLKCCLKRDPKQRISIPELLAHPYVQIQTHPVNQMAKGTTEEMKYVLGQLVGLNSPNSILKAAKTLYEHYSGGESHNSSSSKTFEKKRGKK

[10] = biological target: T3, Aurora kinase A (Homo sapiens) (UniProt O14965); details: at 0.1 µM;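 also: each reported value is a mean percent inhibition of Aurora-A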
T3 sequence (whole entry): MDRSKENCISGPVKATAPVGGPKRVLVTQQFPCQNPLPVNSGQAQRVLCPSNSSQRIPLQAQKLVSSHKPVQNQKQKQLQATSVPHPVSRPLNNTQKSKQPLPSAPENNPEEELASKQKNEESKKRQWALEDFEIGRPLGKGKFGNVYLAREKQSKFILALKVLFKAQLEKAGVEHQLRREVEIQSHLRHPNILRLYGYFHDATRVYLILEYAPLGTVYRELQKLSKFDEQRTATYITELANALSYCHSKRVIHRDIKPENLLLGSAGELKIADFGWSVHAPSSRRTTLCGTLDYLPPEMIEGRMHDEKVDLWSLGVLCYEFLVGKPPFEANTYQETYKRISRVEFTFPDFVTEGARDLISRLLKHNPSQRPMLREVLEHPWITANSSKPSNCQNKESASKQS

Sequence of High affinity nerve growth factor receptor (Homo sapiens) (P04629 33-796 limits assumed): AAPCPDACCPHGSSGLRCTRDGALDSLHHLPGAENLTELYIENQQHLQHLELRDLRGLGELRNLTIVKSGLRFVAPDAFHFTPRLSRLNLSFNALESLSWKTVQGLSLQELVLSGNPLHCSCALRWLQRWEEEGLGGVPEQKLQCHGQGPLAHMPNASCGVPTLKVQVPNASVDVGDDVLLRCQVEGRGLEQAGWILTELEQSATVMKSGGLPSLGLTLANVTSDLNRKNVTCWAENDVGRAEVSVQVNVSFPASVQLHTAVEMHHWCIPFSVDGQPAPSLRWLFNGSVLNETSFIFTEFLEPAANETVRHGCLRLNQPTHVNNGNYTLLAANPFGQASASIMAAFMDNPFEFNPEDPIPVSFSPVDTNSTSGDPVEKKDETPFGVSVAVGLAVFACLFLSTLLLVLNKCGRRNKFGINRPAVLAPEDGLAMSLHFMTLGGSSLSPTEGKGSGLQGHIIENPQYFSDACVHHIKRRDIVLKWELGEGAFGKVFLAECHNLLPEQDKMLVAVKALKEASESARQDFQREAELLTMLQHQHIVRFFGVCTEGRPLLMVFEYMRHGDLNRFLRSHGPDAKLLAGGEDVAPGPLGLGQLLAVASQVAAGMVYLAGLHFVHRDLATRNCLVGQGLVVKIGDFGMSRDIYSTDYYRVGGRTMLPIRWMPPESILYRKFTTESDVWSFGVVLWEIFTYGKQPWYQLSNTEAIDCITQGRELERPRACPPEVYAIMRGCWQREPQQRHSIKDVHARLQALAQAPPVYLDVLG

Structure (SMILES) | inhibition [1] | inhibition [2] | inhibition [3] | inhibition [4] | inhibition [5] | inhibition [6] | inhibition [7] | inhibition [8] | inhibition [9] | inhibition [10]
CN(c1ccc(NC(=O)NCCN2CCOCC2)cc1)c1ccnc(Nc2ccc(CS(C)(=O)=O)cc2)n1 | 5.98% | 3.15% | 8% | 1.78% | 11.3% | 16.9% | 57.7% | -6.06% | 7.72% | 24.5%
COC(=O)Nc1nc2cc(Oc3ccc(NC(=O)Nc4ccccc4)cc3)ccc2[nH]1 | 0.28% | 1.72% | 3.06% | 4.04% | 7.05% | 1.84% | 1.98% | -2.96% | 4.66% | 2.47%
CCS(=O)(=O)c1ccc(OC)c(Nc2ncc(-c3cccc(F)c3)o2)c1 | 42.8% | 10% | 47.2% | 12% | 48.1% | 17.2% | 56% | -0.94% | 8.85% | 7.01%
OCCCNc1nccc(-c2c(-c3ccc(F)cc3)nn3cc(C(F)(F)F)ccc23)n1 | 1.07% | 1.2% | 1.1% | 2.9% | 2.72% | 4.77% | 6.39% | -6.14% | 4.7% | 0.87%
c1cnn2ncc(-c3ccnc(NCCCN4CCOCC4)n3)c2c1 | 1.75% | 3.17% | 1.35% | 3.48% | 2.63% | 1.71% | -0.63% | -5.16% | 8.22% | 2.65%
CCN1CCC(C(=O)Nc2n[nH]c3nnc(-c4cccc(F)c4F)cc23)CC1 | 4.28% | 0.46% | 1.47% | 2.09% | 0.96% | -0.15% | 1.19% | 3.04% | 2.28% | 2.41%
Cc1cc(O)cc(C)c1/C=C/c1cncc(C(N)=O)c1 | 1.48% | 1.71% | 0.87% | 1.25% | 0.56% | 5.98% | 27.9% | -2.57% | 2.18% | 2.32%
Cn1c(-c2nonc2N)nc2cnccc21 | 0.76% | 1.23% | 0.53% | 2% | 1.22% | 4.05% | 4.22% | -2.09% | 8.28% | 1.22%
O=C(Nc1n[nH]c2nnc(-c3cccnc3)cc12)C1CC1 | -0.64% | -0.74% | 0.57% | -0.44% | -0.22% | 0.3% | 2.21% | 1.8% | 2.14% | 0.85%
Fc1cccc(COc2ccc(Nc3ncncc3C#Cc3ccccc3)cc2Cl)c1 | 2.13% | 2.56% | 5.8% | 2.81% | 6.63% | 1.94% | 3.56% | -4.7% | 8.47% | 2.33%
COc1cc2c(cc1Nc1nc(Nc3cccc(F)c3C(N)=O)c3cc[nH]c3n1)N(C(=O)CN1CCN(C(C)C)CC1)CC2 | 0.01% | -0.13% | 0.84% | -1.97% | -0.99% | 7.39% | 3.01% | 0.12% | 47.7% | 0.69%
O=C(O[C@H]1CN[C@H](C#Cc2cc3ncnc(Nc4ccc5c(ccn5Cc5cc(F)ccc5F)c4)c3s2)C1)N1CCOCC1 | 0.61% | 1.99% | 3.22% | 2.18% | 2.92% | 3.8% | 5.25% | -1.85% | 9.66% | 4.5%
Nc1ncnc2occ(-c3ccc(NC(=O)Nc4cc(C(F)(F)F)ccc4F)cc3)c12 | 89.2% and 97% | 54.8% and 40.6% | 90.7% and 88.5% | 52.9% and 39.5% | 92.8% and 85.3% | 3.14% and 1.59% | 5.09% and 0.12% | -1.29% and 0.57% | 21.4% and 7.71% | 3.16% and -1.11%
CS(=O)(=O)CCNCc1ccc(-c2ccc3ncnc(Nc4ccc(OCc5cccc(C(F)(F)F)c5)cc4)c3c2)o1 | 7.21% | 4.9% | 17.5% | 3% | 10.1% | 5.9% | 5.59% | -2.56% | 8.3% | 3.79%
COc1cc(N2CCN(C(C)C)CC2)ccc1Nc1nc(Nc2cccc3ncccc23)c2cc[nH]c2n1 | 1.49% | 0.73% | 0.22% | 0.87% | 0.74% | 0.48% | 3.98% | -4.59% | 69.5% | 0.64%
FC(F)(F)CNc1nccc(-c2cnn3ncccc23)n1 | 2.2% | 0.64% | -0.08% | 0.73% | 0.22% | -0.11% | 1.8% | -4.86% | 8.83% | 2.68%

Structure (SMILES) | inhibition [1] | inhibition [2] | inhibition [3] | inhibition [4] | inhibition [5] | inhibition [6] | inhibition [7] | inhibition [8] | inhibition [9] | inhibition [10]
N#Cc1cccc(Nc2ncc(-c3ccccc3)o2)c1 | 12.6% | 3.16% | 26.5% | 4.53% | 25.1% | 1.62% | 3.17% | -5.06% | 8.8% | 1.03%
COc1ccc2ncn(-c3cc(O[C@H](C)c4ccccc4C(F)(F)F)c(C(N)=O)s3)c2c1 | 2.53% | -0.31% | 4.65% | 0.4% | 5.65% | 1.46% | 2.56% | 0.28% | 5.58% | -0.03%
Cc1nnc(-c2cccc(-c3ccc(C(=O)NCC4CC4)cc3)c2)o1 | 1.38% | 2.02% | 4.55% | 3.7% | 3.95% | 2.44% | 3.16% | -5.67% | 0.98% | 1.82%
COC(=O)Nc1nc2ccc(Oc3ccc(NC(=O)Nc4cc(C(F)(F)F)ccc4F)cc3)cc2s1 | 81.5% | 24.9% | 61% | 25.7% | 88.5% | 1.96% | 2.35% | -0.09% | 9.84% | 1.12%
N#Cc1ccc2c(-c3ccnc(NC4CC4)n3)c(-c3ccc(F)cc3)nn2c1 | -2.02% | 0.12% | 0.68% | -1.35% | -1.48% | 0.94% | 12.3% | 0.53% | 3.53% | 0.84%
COc1cccc(Nc2nccc(-c3cnn4ncccc34)n2)c1 | 17.4% | 6.68% | 34.1% | 7.22% | 37.6% | 2.32% | 15.5% | -4.06% | 22.8% | 11.9%
COc1cc(N2CCN(C(C)C)CC2)ccc1Nc1nc(Nc2cccc(F)c2C(=O)O)c2cc[nH]c2n1 | 0.85% | 3.78% | 6.6% | 2.64% | 4.58% | 1.98% | 3.5% | -3.16% | 77.3% | 3.47%
CS(=O)(=O)CCNCc1ccc(-c2ccc3ncnc(Nc4ccc(OCc5ccccc5)cc4)c3c2)o1 | 2.55% | 2.66% | 4.99% | 3.88% | 5.1% | 0.48% | 3.39% | -1.78% | 7.19% | 3.51%
CCS(=O)(=O)c1ccc(OC)c(Nc2ncc(-c3cccc(C(C)=O)c3)o2)c1 | 9.16% | 4.28% | 20.5% | 4.38% | 29.4% | 13% | 50.5% | -3.16% | 8.55% | 2.45%
NC(=O)c1ccc2c(-c3ccnc(NCCCO)n3)c(-c3ccc(F)cc3)nn2c1 | 2.24% | 3.11% | 2.83% | 3.99% | 2.98% | 9.73% | 38.4% | -3.98% | 12.1% | 1.36%
O=C(O[C@H]1CN[C@H](C#Cc2cc3ncnc(Nc4ccc5c(cnn5Cc5ccccc5)c4)c3s2)C1)N1CCOCC1 | 2.5% | -1.64% | -0.38% | -0.59% | 1.3% | 0.8% | 2.69% | 1.26% | 6.25% | 1.41%
c1ccc(-c2n[nH]cc2-c2ccnc(-c3ccc(OCCn4ccnc4)cc3)c2)nc1 | 3.78% | 0.64% | 4.04% | 0.02% | 4.91% | 0.7% | 4.37% | 1.04% | 10.7% | 1.14%
O=C1Nc2ccccc2/C1=C1\CCc2cc(O)ccc21 | 70.6% | 28.6% | 78% | 28% | 77.5% | 2.88% | 8.68% | -2.35% | 31.4% | 8.42%
CCOc1ccc2c(-c3ccnc(Nc4cc(OC)cc(C(F)(F)F)c4)n3)cnn2n1 | 3.16% | -1.33% | 3.13% | -1.23% | 4.94% | 0.98% | 3.69% | -2.65% | 8.93% | 0.65%
Cc1c2ccc(N(C)c3ccnc(Nc4cccc(S(N)(=O)=O)c4)n3)cc2nn1C | 7.91% | 4.05% | 9.82% | 4.05% | 11.1% | 20.5% | 59.4% | -3.68% | 29.9% | 11.7%
